This is an account of results in PubChem BioAssay (NCI).

Some test systems named below: NCI-H23 lung; NCI-H226 lung; NCI-H322M lung; HOP-62 NSCLC; NCI-H460 lung; HOP-92 NSCLC; NCI-H522 lung; A549/ATCC NSCLC; 786-0 renal; COLO 205 colon; DU-145 prostate; K-562 leukemia; MALME-3M melanoma; MDA-MB-231 breast; RXF 393 renal; SF-268 CNS; SF-295 CNS; SF-539 CNS; UACC-257 melanoma.
Assay in all cases: NCI-60 one-dose screen, 48 h (100 = growth as untreated, 0 = no growth, -100 = all killed)
Holding throughout (details): 10 µM unless noted

The panel holds about 83,000 compounds, 20% with a hit somewhere; the sample as a whole holds those more often.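 Single-concentration screen, 48 h exposure, 96-well plates. Endpoint: percent growth. Below 10 = active.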 Values without a mark were called inactive. The source made the active and inactive calls.

Take `Cc1ccc(S(=O)(=O)NN/C(N)=N\S(=O)(=O)c2cc(C)c(Cl)cc2SCc2ccccc2)cc1`: the growth in the assay with NCI-H23 lung is 90.6%; in the assay with NCI-H226 lung, 90.4%; in the assay with NCI-H322M lung it was 168%; in the assay with HOP-62 NSCLC, 82.4%; in the assay on NCI-H460 lung, 110%; with HOP-92 NSCLC, 71%. The growth with NCI-H522 lung is 29.9%; with A549/ATCC NSCLC, 56.7%; in the assay on 786-0 renal, 93.4%; in the assay on COLO 205 colon, 115%; with DU-145 prostate, 115%; in the assay with K-562 leukemia, 57.8%. The growth in the assay with MALME-3M melanoma is 76.1%; with MDA-MB-231 breast it was 92.5%; in the assay on RXF 393 renal it was 8.06% (active); in the assay with SF-268 CNS, 102%; in the assay on SF-295 CNS, 95%; in the assay with SF-539 CNS, 73.9%. Moreover, the growth in the assay on UACC-257 melanoma was 97.3%.
For the molecule `CC(=O)Nc1ccc(C(=O)/C=C/c2ccccc2)cc1`, the growth in the assay on NCI-H23 lung is 96.1%; in the assay on NCI-H226 lung, 83.5%; with NCI-H322M lung it was 88.9%; in the assay on HOP-62 NSCLC, 101%; with NCI-H460 lung it was 98.3%; in the assay on HOP-92 NSCLC, 47.8%. Further, the growth in the assay on NCI-H522 lung was 53%; in the assay with A549/ATCC NSCLC it was 76.3%; in the assay with 786-0 renal it was 58.3%; in the assay with COLO 205 colon, 102%; with DU-145 prostate, 89.8%; with K-562 leukemia, 79.9%. Further, the growth with MALME-3M melanoma is 104%; with MDA-MB-231 breast, 93.2%; with RXF 393 renal, 97.4%; with SF-268 CNS, 85.4%; with SF-295 CNS, 104%; in the assay on SF-539 CNS, 96.6%. In addition, the growth in the assay on UACC-257 melanoma was 70.3%.
In the case of `COc1ccc(-c2nc3sc4c(c3c(=O)[nH]2)CCCC4)c2ccccc12`, the growth in the assay on NCI-H23 lung was 32.6%; in the assay on NCI-H226 lung it was 50.8%; in the assay on NCI-H322M lung, 37.6%; in the assay with HOP-62 NSCLC, 10.4%; in the assay on NCI-H460 lung, 0.61% (active); with HOP-92 NSCLC, 12.3%. Moreover, the growth with NCI-H522 lung was 1.5% (active); with A549/ATCC NSCLC, 15.8%; in the assay on 786-0 renal it was 10.6%; in the assay on COLO 205 colon, -32.9% (active); in the assay with DU-145 prostate, 0.642% (active); in the assay with K-562 leukemia it was 5.12% (active). In addition, the growth with MALME-3M melanoma is 41.8%; in the assay on MDA-MB-231 breast, 10.5%; with RXF 393 renal it was 17.3%; in the assay on SF-268 CNS, 24.6%; in the assay with SF-295 CNS it was -18.7% (active); with SF-539 CNS it was -57.7% (active). Also, the growth in the assay with UACC-257 melanoma is 56.8%.
Turning to `Cc1ccc(O)c(C(=O)c2ccccc2Cl)c1`, the growth in the assay with NCI-H23 lung was 94.3%; in the assay on NCI-H226 lung, 100%; with NCI-H322M lung it was 109%; with HOP-62 NSCLC, 98.3%; in the assay on NCI-H460 lung, 109%; in the assay on HOP-92 NSCLC, 112%. Also, the growth in the assay with NCI-H522 lung was 102%; in the assay on A549/ATCC NSCLC, 104%; with 786-0 renal, 99.1%; in the assay with COLO 205 colon, 138%; in the assay on DU-145 prostate, 126%; in the assay on K-562 leukemia it was 91.4%. For the same molecule, the growth is 106% in the assay with MALME-3M melanoma; 109% in the assay on MDA-MB-231 breast; 104% in the assay on RXF 393 renal; 104% in the assay on SF-268 CNS; 94.6% in the assay with SF-295 CNS; 96% in the assay on SF-539 CNS. Also, in the assay with UACC-257 melanoma, the growth is 108%.
In the case of `COc1ccc(C2=NC(=O)NC2c2ccc(OC)cc2)cc1` (stereo unspecified), the growth in the assay on NCI-H23 lung is 68.3%; in the assay on NCI-H226 lung, 74%; in the assay on NCI-H322M lung it was 132%; in the assay with HOP-62 NSCLC it was 42.3%; with NCI-H460 lung, 72.9%; in the assay on HOP-92 NSCLC, 26%. In addition, the growth in the assay with NCI-H522 lung is 54%; in the assay with A549/ATCC NSCLC, 82.8%; with 786-0 renal, 38.6%; in the assay with COLO 205 colon, 58.7%; in the assay with DU-145 prostate it was 88.5%; with K-562 leukemia, 21.2%. Besides, the growth is 75.5% in the assay on MALME-3M melanoma; 73.9% in the assay with MDA-MB-231 breast; 108% in the assay with RXF 393 renal; 73.3% with SF-268 CNS; 79.7% with SF-295 CNS; 62.4% with SF-539 CNS. For the same molecule, the growth in the assay with UACC-257 melanoma is 105%.
Regarding `COc1cccc(-c2cnco2)c1OCc1c(C)c(COc2c(OC)cccc2-c2cnco2)c(C)c(COc2c(OC)cccc2-c2cnco2)c1C`, the growth in the assay on NCI-H23 lung is 71.5%; with NCI-H226 lung, 21.8%; in the assay with NCI-H322M lung, 70.7%; in the assay with HOP-62 NSCLC, 42.1%; with NCI-H460 lung it was 52.2%; in the assay on HOP-92 NSCLC, -6.35% (active). Also, the growth with NCI-H522 lung is 33.9%; in the assay on A549/ATCC NSCLC, 51.8%; in the assay on 786-0 renal, 2.94% (active); in the assay with COLO 205 colon, 83.4%; in the assay on DU-145 prostate, 73.2%; in the assay with K-562 leukemia, 85%. In addition, the growth was 43.5% in the assay on MALME-3M melanoma; 30.5% in the assay on MDA-MB-231 breast; 45.7% in the assay with RXF 393 renal; 53.7% in the assay on SF-268 CNS; 82.1% with SF-295 CNS; 19.3% in the assay on SF-539 CNS. Moreover, in the assay with UACC-257 melanoma, the growth is 58.4%.
Regarding `COc1cc(C2CC(c3ccc(Nc4nc(Nc5ccc(F)cc5)nc(Nc5ccc(Cl)cc5)n4)cc3)=NN2C(C)=O)cc(OC)c1OC` (stereo unspecified), the growth in the assay on NCI-H23 lung was 68.8%; with NCI-H226 lung it was 67.9%; in the assay on NCI-H322M lung, 84.8%; in the assay on HOP-62 NSCLC, 72.3%; in the assay with NCI-H460 lung, 77.9%; with HOP-92 NSCLC it was 51.8%. For the same molecule, the growth in the assay on NCI-H522 lung is 73.8%; with A549/ATCC NSCLC, 50.8%; in the assay with 786-0 renal, 87.2%; in the assay with COLO 205 colon it was 58%; in the assay with DU-145 prostate, 110%; in the assay on K-562 leukemia it was 44.2%. Besides, the growth in the assay with MALME-3M melanoma was 67.9%; with MDA-MB-231 breast it was 77.8%; with RXF 393 renal it was 71.5%; with SF-268 CNS it was 90.4%; in the assay with SF-295 CNS, 339%; with SF-539 CNS, 84.6%. Further, the growth in the assay on UACC-257 melanoma was 122%.
Regarding `COc1ccc(-c2nc3sccn3c2/C=C/C(=O)c2c[nH]c3ccccc23)cc1`, the growth is 73.2% in the assay on NCI-H23 lung; 66.8% in the assay with NCI-H226 lung; 63.6% in the assay with NCI-H322M lung; 71.7% with HOP-62 NSCLC; 70.2% in the assay on NCI-H460 lung; -5.53% (active) with HOP-92 NSCLC. Moreover, the growth with NCI-H522 lung was 55.6%; in the assay on A549/ATCC NSCLC, 54.1%; with 786-0 renal it was 78.8%; in the assay with COLO 205 colon, 102%; with DU-145 prostate, 57.3%; with K-562 leukemia it was 78.9%. Further, the growth in the assay on MALME-3M melanoma is 69.8%; in the assay on MDA-MB-231 breast it was 32.7%; in the assay on SF-268 CNS it was 61.3%; in the assay with SF-295 CNS, 78.5%; with SF-539 CNS it was 82.7%; in the assay on UACC-257 melanoma, 87.2%.
